The whole screen tested about 16,000 compounds, of which about 5,800 (36%) were called active. Roughly 23% stayed inconclusive and do not appear here. Calls come from the whole dose curve; as a rule, active = well fitted curve in the direction sought with a large enough effect; inconclusive = small, poorly fitted or top-dose-only effect, or effect the other way; inactive = no such curve, though single readings can be large or run the other way. This is one part of the list.
% is set by controls: 0 for no effect and ±100 for the full control effect.

The target of the test is Cytochrome P450 2C19 (Homo sapiens) (UniProt P33261). Kind of test: Cytochrome panel assay with activity outcomes. The following applies: recombinant CYP, pro-luciferin dealkylation, luminescence, p450-cyp2c19; series mostly up to 57.1 µM; activity, negative = inhibition: at the top concentration.
Sequence of Cytochrome P450 2C19 (Homo sapiens) (P33261 whole entry, looked up): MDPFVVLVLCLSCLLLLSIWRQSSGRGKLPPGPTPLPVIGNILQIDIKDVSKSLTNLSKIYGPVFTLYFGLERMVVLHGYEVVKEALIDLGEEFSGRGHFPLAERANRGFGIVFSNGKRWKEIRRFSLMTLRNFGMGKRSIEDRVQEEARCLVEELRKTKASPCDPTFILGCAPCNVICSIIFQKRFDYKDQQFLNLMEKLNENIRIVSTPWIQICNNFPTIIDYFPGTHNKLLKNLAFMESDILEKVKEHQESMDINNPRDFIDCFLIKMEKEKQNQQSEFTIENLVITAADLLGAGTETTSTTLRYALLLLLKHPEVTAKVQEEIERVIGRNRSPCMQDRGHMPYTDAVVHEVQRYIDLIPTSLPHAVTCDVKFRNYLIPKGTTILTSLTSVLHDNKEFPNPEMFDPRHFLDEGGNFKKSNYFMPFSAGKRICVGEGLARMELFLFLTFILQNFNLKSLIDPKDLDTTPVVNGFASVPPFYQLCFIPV
For `C[C@@H]1O[C@H](OC2[C@@H](O)[C@H](O)C(O)[C@H](O)[C@H]2O)[C@@H](N)C[C@@H]1N=C(N)C(=O)O` (stereo partly specified), the “activity, negative = inhibition” value is 19% [at 11.4 µM] (inactive).
Take `C=C1[C@@H]2C[C@@]3([C@H]1O)[C@H]1C[C@@H]4[C@@]5(C)CC[C@H](O)[C@]4([C@H]1N(CC)C5)[C@H]3C[C@H]2O`: the activity, negative = inhibition was 3.61% [at 25.6 µM] (inactive).
As to `COc1ccc2c(c1)CCC1C2CC[C@]2(C)[C@H](NCCCCCCN3C(=O)C=CC3=O)CC[C@@H]12` (stereo partly specified), the AC50 result was “inactive”. As for `CCCC(CCC)C(=O)O`, the AC50 result was “inactive”.
In the case of `Nc1nc(N)c(Cn2ccnc2)c(=O)[nH]1`, the activity, negative = inhibition is 32.7% [at 11.4 µM] (inactive).
As a reminder, the AC50 is the concentration at which the activity in the assay is half-maximal.
Turning to `CC(C)CN1CCC2(CC1)CCN(C(=O)Oc1ccccc1)CC2`, the “activity, negative = inhibition” value was -17.2% (inactive).
Same read-out and setting: under `COc1ccc(C[C@H]2c3cc(OC)c(OC)cc3CCN2C)cc1OC` stands -22.8% [at 25.6 µM] (inactive).
Consider `Cc1cc(OCC(=O)OC(C)C)c2c3c(c(=O)oc2c1)CCCC3`, for which the AC50 was 3.55 µM (active).
On to `COC(=O)[C@@]1(Cc2ccc(F)cc2)[C@H]2c3cc(C(=O)N(C)C)[nH]c3C[C@H]2CN1C(=O)c1ccccc1`, for which the AC50 is 20 µM (active).
Regarding `CC[C@]1([C@H]2O[C@@H]([C@@H]3O[C@](O)(CO)[C@@H](C)C[C@H]3C)C[C@H]2C)CC[C@@H]([C@]2(C)CC[C@@]3(C[C@@H](O)[C@@H](C)[C@@H]([C@H](C)[C@H](OC)[C@H](C)C(=O)O)O3)O2)O1`, the activity, negative = inhibition is -5.36% [at 25.6 µM] (inactive).
As to `COc1cc2ccccc2c2cc([N+](=O)[O-])oc12`, the “activity, negative = inhibition” value was -34.1% [at 11.4 µM] (inactive).
With `N=C(N)n1cc(/C=N\N=C(N)N)cn1`, the activity, negative = inhibition was 16.3% [at 11.4 µM] (inactive).
Take `CCN=C=NCCCN(C)C`: the “activity, negative = inhibition” value was 27.1% [at 11.4 µM] (inactive).
As for `CC(C)c1ccc(C(c2c(O)c3ccccc3oc2=O)c2c(O)c3ccccc3oc2=O)cc1`, the “activity, negative = inhibition” value is -40.6% [at 11.4 µM] (inactive).
The same measure, in the same setting: in the case of `Nc1ccccc1O.O.O=C(O)[C@H]1[O][Sb][O][C@H]1C(=O)O` it was 16.1% [at 11.4 µM] (inactive); in that of `c1ccc(CN2CCCC3(CCNCC3)C2)cc1`, -12.1% (inactive).
The same measure, in the same setting: in the case of `N[C@@H](CP(=O)(O)O)C(=O)O` it was 9.32% [at 11.4 µM] (inactive).
For `C[C@H](Br)C(=O)N[C@H](CO)C(=O)O`, the “activity, negative = inhibition” value was 4.64% [at 11.4 µM] (inactive).
In the case of `CCCCn1c(O)c(C(CC)=Nc2ccc(OC)cc2OC)c(=O)[nH]c1=O`, the AC50 is 15.8 µM (active).
Same read-out and setting: in the case of `Cc1ccccc1-c1nc(CS(=O)CC(=O)N2CCC3(CC2)OCCO3)c(C)o1` (stereo unspecified) it was 10 µM (active).
With `Cn1c(=O)c2[nH]cnc2n(C)c1=O.[CH2-][C@H](Cc1cccc2cc(C(=O)O)c(=O)oc12)OC.[Hg].[OH-]`, the activity, negative = inhibition is 27.4% [at 11.4 µM] (inactive).

For the origin of these results see PubChem BioAssay AID1851 (National Center for Advancing Translational Sciences (NCATS), 2009).
